Screening results as filed in PubChem.
TDP1 cell noCPT – qHTS for Inhibitors of human tyrosyl-DNA phosphodiesterase 1 (TDP1): qHTS in cells in absence of CPT; Potency, µM (top dose mostly 46.2 µM), actives largely listed as inhibitors; 420,000 tested, 15% active; DT40 Tdp1-/- hTDP1 cells, no CPT, ATP luminescence, 48 h; further: nearly all actives have a fitted effect of over 55% in size
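Cells were dispensed at 400 per well, compounds added by pin tool, plates incubated ≥48 hr at 37 °C, then CellTiter-Glo added for 30 min at room temperature before luminescence reading. Line: DT40 Tdp1-/- complemented with hTDP1; camptothecin omitted.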
HT1080 IDH1KD tx – kills HT-1080 cells with IDH1 knockdown; Potency, µM (top dose mostly 46.1 µM), hits mostly cytotoxic; HT-1080 IDH1 knockdown viability, ATP luminescence, 48 h; AID 686971; 360,000 tested, 2% active
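Viability of IDH1-knockdown HT-1080 fibrosarcoma cells was assessed by CellTiter-Glo after 48 h at 37 °C with titrated compound; concentration-effect curves were classified by fit quality and response size.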
IL1B secr inh – inhibitors of inflammasome signaling (IL-1 beta secretion). THP-1 LPS/ATP IL-1B secretion, AlphaLISA, 16 h; active compounds read low. activity change, % at 57.5 µM. 360,000 tested, 4.7% active. AID 743279; in the data active means activity change below about -50%; inconclusive means mostly about -30% to -49%
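Secreted IL-1B measured by AlphaLISA bead assay after 16 h compound exposure of THP-1 cells; compounds (final up to 57.5 uM) added 1 h before LPS (250 ng/mL) and ATP (1.25 mM) stimulation; lower signal means less secretion.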
DT40 TDP1 CPT – growth inhibition of DT40 Tdp1-/-;hTDP1 cells with camptothecin (screen for TDP1 inhibitors); Potency, µM (series often up to 46.2 µM), actives largely listed as inhibitors; 420,000 tested, 12% active; chicken DT40 Tdp1-/-;hTDP1 cells + 20 nM CPT, ATP luminescence, 48 h; further: nearly all actives have a fitted effect of over 55% in size
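Chicken DT40 Tdp1-/- cells complemented with human TDP1, 400 cells/well, exposed to compounds plus 20 nM camptothecin for at least 48 h at 37 C; viability read as ATP content by CellTiter-Glo luminescence.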
HT1080-NT tox – kills 2HG-producing HT-1080-NT fibrosarcoma cells; 360,000 tested, 1.6% active; HT-1080-NT fibrosarcoma viability, CellTiter-Glo ATP luminescence, 48 h; Potency, µM (titrated, usually from 46.1 µM), hits mostly cytotoxic;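 further: NT is the 2HG producing partner of a matched IDH1 knockdown line; nearly all actives have a fitted effect of over 55% in size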
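HT-1080-NT; 750 cells/well; 5% FBS RPMI; 48 h compound, 37 degrees C; CellTiter-Glo luminescence; curve fitting and curve-class assignment.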
Numbers stand for hits; 0 = inactive; ? = inconclusive; - = not tested or not shown; ! = not confirmed by another sample; [ ] = remark or other dose. Sampled rows, rich in hits. Any-hit rate of the full collection: about 19%. Unless noted, the call rests on the fitted dose curve; in most records, active means well fitted curve in the direction sought with a large enough effect; inconclusive means small, poorly fitted or top-dose-only effect, or another doubt; inactive means no such curve, though single readings can be large; an effect the other way counts as inactive or inconclusive.

SMILES	TDP1 cell noCPT	HT1080 IDH1KD tx	IL1B secr inh	DT40 TDP1 CPT	HT1080-NT tox
O=C(Nc1nc2ccccc2s1)C1CC(=O)N(c2ccc(Br)cc2)C1 (stereo not given)	0	0	0	0	0
CC1CCN(c2ccc(C(=O)NCc3ccco3)cc2[N+](=O)[O-])CC1	?	0	?	?	0
CN1C(=O)Cc2cc(S(=O)(=O)CCC(=O)N3CCN(c4cccc(Cl)c4)CC3)ccc21	8.2µM	-	-	21µM	-
CN(C)c1cccc(NC(=O)C2(C)Cc3c(-c4cccnc4)ccnc3O2)c1 (stereo not given)	?	0	0	0	0
Cc1ccc(/C=C/c2onc(C)c2S(=O)(=O)N2CCC(C(=O)Nc3ccc(OC(F)(F)F)cc3)CC2)cc1	13µM	-	-	11.6µM	-
CCNc1nnc(-c2ccccc2OC)s1	0	0	0	0	0
Cc1ccc(Cn2c(=N)c(C(=O)NC3CCCC3)cc3c(=O)n4ccccc4nc32)cc1	6.51µM	0	0	10.3µM	0
O=C(NCc1nnc(SCC(=O)N2CCCC2)o1)c1ccccc1	0	0	0	0	0
O=C(Cc1ccc(Cl)cc1)Nc1cccc(-c2nnc(-c3ccco3)o2)c1	?	?	0	?	?
Cc1nnc(SCC(=O)Nc2cccc(S(=O)(=O)N(C)c3ccccc3)c2)s1	6.5µM	0	0	8.2µM	0
CCn1c(/C=C/c2ccccc2Cl)nc2ccccc2c1=O	16µM	0	?	?	0
O=C(CSc1ccccn1)Nc1ccc2c(c1)C(=O)c1ccccc1C2=O	16µM	21µM	0	?	?
Cc1ccc(NC(=O)c2cc(S(=O)(=O)NCCc3ccc(Cl)cc3)ccc2F)cc1	13µM	-	-	?	-
CCN(CC)S(=O)(=O)c1cccc(C(=O)NCCc2ccccc2)c1	?	0	0	?	0
O=C(CSc1nnc(NC(=O)c2ccco2)s1)NCc1ccc2c(c1)OCO2	18µM	0	0	0	0
Cc1ccc(C(=O)N/N=C/c2ccc(-c3cccc(Cl)c3)o2)cn1	14.6µM	?	0	14.6µM	25.9µM
O=[N+]([O-])c1ccc2nc(CO)[nH]c2c1	0.501µM	-	-	?	-
CSCC[C@H](N)C(=O)NC[C@H]1O[C@@H](n2cnc3c(N)ncnc32)[C@H](O)[C@@H]1O	0	0	0	0	0
COc1ccc(CCC(=O)NCC(c2ccco2)N2CCc3ccccc32)cc1 (stereo not given)	23.1µM	0	0	18.4µM	0
Cc1ccccc1Nc1nnc(SCC(=O)Nc2ccccc2[N+](=O)[O-])s1	0	0	0	0	0
NC(N)=N/N=C/c1cc([N+](=O)[O-])ccc1O	0	0	0	0	0
CCN1CCN(c2ncnc3scc(-c4ccc(C)c(C)c4)c23)CC1	18µM	0	?	?	?
CC(=O)OCC(=O)C1(O)CCC2C3CCC4=CC(=O)CCC4(C)C3(F)C(O)CC21C (stereo not given)	0	?	-53	0	0
COc1ccc(/C=C2\CCCC3C2=NN(C(=O)CSc2n[nH]c(N)n2)C3c2ccc(OC)cc2)cc1 (stereo not given)	?	?	0	23µM	?
O=C(Nc1nccs1)c1ccc(NC(=O)C2CC=CCC2C(=O)O)cc1 (stereo not given)	0	0	0	0	0
SMILES	TDP1 cell noCPT	HT1080 IDH1KD tx	IL1B secr inh	DT40 TDP1 CPT	HT1080-NT tox
CCOC(=O)CSC1=N/C(=C\c2ccc(OC)c(OC)c2)C(=O)N1C	?	0	0	26µM	0
CN(Cc1ccccc1)C(=O)c1ccc(NC(=O)Cc2cccc(NC(=O)C3CCN(C(=O)C4CC4)CC3)c2)cc1	0	0	0	0	0
CCOC(=O)CC1C(=O)NCCN1C(=S)NC(=O)c1ccc(C)c(Br)c1 (stereo not given)	5.2µM	0	0	5.8µM	0
CC(OC(=O)c1ccccc1OCCOc1ccccc1)C(=O)Nc1ccc(Br)cc1 (stereo not given)	0	-	-	0	-
CCOc1ccc(CNC(=O)C2CCN(c3nnc(C)c4c(C)n(-c5ccc(C)cc5)nc34)CC2)cc1	23µM	0	-99	8.2µM	0
COc1c(C2=CC(=O)N(C)C2=O)c2c(n1C)C(=O)c1ccccc1C2=O	0.58µM	-	-	0.52µM	-
O=C(OCN1C(=O)c2ccccc2C1=O)c1cccc(S(=O)(=O)N2CCOCC2)c1	0	0	0	0	0
CC(Oc1ccccc1)C(=O)N1CCN(c2ccc(N3CCOCC3)nn2)CC1 (stereo not given)	0	0	0	0	0
CSc1ccccc1C(=O)Nc1ccccc1C(=O)N1CCCC1	0	0	0	0	0
COc1ccc(CSc2ccc(-c3nc4ccccn4c3NCc3ccccc3)cc2OC)cc1	8.2µM	0	?	9.2µM	0
Cc1ccc(-c2nc(CSc3nncn4c3cc3occc34)c(C)o2)cc1	0	-	-	?	-
O=S(=O)(NCCc1nnc2ccc(SCc3c(F)cccc3Cl)nn12)c1ccccc1	23µM	-	-	?	-
CC1CCCCN1C(=O)Cn1ncc2c3ccccc3n(Cc3ccccc3F)c2c1=O (stereo not given)	9.2µM	-	-	9.2µM	-
Cc1ccc(C(=O)N/C(=C/c2ccc(Cl)cc2)C(=O)NCC2CCCO2)cc1 (stereo not given)	?	0	0	0	0
O=S(=O)(NCc1cccnc1)c1ccc2ccccc2c1	21µM	0	0	?	0
Cc1cc(OCCn2cc(/C(N)=N/O)c3ccccc32)ccc1Cl	?	?	0	25.9µM	?
Cc1ccc(N=Cc2cc(Cc3ccccc3Cl)cc([N+](=O)[O-])c2O)c(O)c1	0	0	0	?	?
CCN1CCN(Cc2ccc(NC(=O)c3ccc(C)c(NC(=O)c4cccc(-c5cn[nH]c(=O)c5)c4)c3)cc2C(F)(F)F)CC1	16.4µM	0	-96.5	?	?
O=C(NCC(c1cccnc1)N1CCc2ccccc2C1)C(=O)Nc1ccccc1F (stereo not given)	21µM	-	-	15µM	-
Clc1ccc(-n2nnnc2-c2ccccc2)cc1	0	0	0	0	0
COc1ccc(C(c2sc3ncnn3c2O)N2CCN(c3ccccc3F)CC2)cc1OC (stereo not given)	21µM	0	0	12µM	0
Cc1cccc(N2C(=O)CS(=O)(=O)C23C(=O)N(Cc2c(F)cccc2Cl)c2ccccc23)c1 (stereo not given)	23µM	-	-	21µM	-
CCOC(=O)C(NC(=O)CC(C)C)(Nc1sc(C)c(CC)c1C#N)C(F)(F)F (stereo not given)	?	0	0	?	0
Cn1c2c(c(=O)n(C)c1=O)C(c1cc(Br)ccc1F)CC(=O)N2 (stereo not given)	0	-	-	0	-
CC(C)c1nc2n(n1)C1(CCCCC1)[C@@H]1CCCC[C@@H]1N2	23.1µM	-	-	?	-
Cc1ccc(NC(=O)c2cnn(-c3ccccc3)c2C)cc1	?	0	?	0	0
